The source made the active and inactive calls. How the source made its calls, unless noted: active means hit-call score of the fitted dose curve at least 0.9, where 1 is the maximum; inactive means score below 0.9.
Key:
[1] = Tanguay_ZF_120hpf_DP24: Oregon State University Tanguay Lab 24 Hour Post-fertilization zebrafish Assay for Delayed Development (AID 2284390)
Method in brief: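 Scored at 24 hpf as a binary present/absent call of delayed development by brightfield, with dead embryos not assessed. Embryos (5D wild type, chorion removed with pronase at 4 hpf) dosed statically from 6 hpf at 28 C in 0.64% DMSO.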

[2] = Tanguay_ZF_120hpf_CRAN: Oregon State University Tanguay Lab 120 Hour Post-fertilization zebrafish Assay for Craniofacial Malformation (AID 2284397)
Method in brief: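 Scoring of craniofacial malformation as a binary endpoint was done at 120 hpf by brightfield microscopy and was not done in dead embryos. Exposure was static, starting at 6 hpf, in dechorionated wild-type embryos held singly at 28C with 0.64% DMSO final.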

[3] = Tanguay_ZF_120hpf_AXIS: Oregon State University Tanguay Lab 120 Hour Post-fertilization zebrafish Assay for Axial Malformation (AID 2284398)
Method in brief: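 Scoring was binary (present or absent) for body-axis defects, judged by brightfield imaging at 120 hpf in surviving larvae. Exposure was static at 28C from 6 hpf in chorion-free 5D wild-type embryos, with 0.64% DMSO vehicle.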

[4] = Tanguay_ZF_120hpf_EDEM: Oregon State University Tanguay Lab 120 Hour Post-fertilization zebrafish Assay for Edema Malformation (AID 2284400)
Method in brief: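 Edema recorded as a binary endpoint under brightfield at 120 hpf, excluding embryos that died. Exposure was static, sealed, 28C, from 6 hpf in dechorionated wild-type larvae, final DMSO 0.64%, DMSO as baseline.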

[5] = Tanguay_ZF_120hpf_BRN: Oregon State University Tanguay Lab 120 Hour Post-fertilization zebrafish Assay for Brain Region Malformation (AID 2284402)
Method in brief: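 Binary brightfield scoring of brain malformation at 120 hpf in 5D wild-type larvae, chorion removed with pronase at 4 hpf. Static exposure began at 6 hpf, 28C, sealed plates, DMSO 0.64% (vol/vol) as vehicle baseline.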

[6] = Tanguay_ZF_120hpf_TCHR: Oregon State University Tanguay Lab 120 Hour Post-fertilization zebrafish Assay for Touch Responsive (AID 2284403)
Method in brief: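 Binary touch-response calls are made at 120 hpf in 5D wild-type zebrafish larvae. These larvae were dechorionated with pronase and exposed singly from 6 hpf in sealed, dark plates at 28 °C with 0.64% DMSO final; dead embryos are excluded.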

[7] = Tanguay_ZF_120hpf_ANY: Oregon State University Tanguay Lab 120 Hour Post-fertilization zebrafish Assay for Any Mortality and Malformation (AID 2284404)
Method in brief: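 Dechorionated Tropical 5D wild-type embryos, one per well from 6 hpf, static exposure in sealed, dark plates at 28C until 120 hpf, 0.64% DMSO final. Brightfield scoring of mortality and malformations as binary presence/absence, pooling 13 morphology endpoints.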

[8] = CCTE_Deisenroth_H295R-HTRF_384WELL_ESTRADIOL: CCTE's H295R-HTRF Assay Evaluation of Estradiol Concentration, Deisenroth Lab (AID 2284361); conditions: actives raise or lower the signal
Method in brief: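 Estradiol secreted into medium by H295R adrenocortical cells, quantified by HTRF after 48 h dosing over a nine-point 0.001 - 100 uM final range; gain or loss versus DMSO. Parallel ATP-luminescence viability readout; n=5 experiments.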

[9] = CCTE_Deisenroth_H295R-HTRF_384WELL_TESTOSTERONE: CCTE's H295R-HTRF Assay Evaluation of Testosterone Concentration, Deisenroth Lab (AID 2284373); conditions: actives raise or lower the signal
Method in brief: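 H295R cells were acclimated 24 h, then exposed 48 h to nine concentrations (0.001–100 uM final) in technical triplicate, n=5. Testosterone in conditioned medium was measured by HTRF (em 620/665 nm). Fitting was bidirectional versus DMSO; CellTiter-Glo viability ran on the same plates.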

[10] = CCTE_Deisenroth_H295R-HTRF_384WELL_CTOX: Cytotoxicity Assessment in CCTE's H295R-HTRF Assay, Deisenroth Lab (AID 2284380; active means hit-call score of the fitted dose curve at least 0.9, where 1 is the maximum)
Method in brief: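 Luminescent ATP viability readout (CellTiter-Glo 2.0), multiplexed on plates used for hormone sampling, after 48 h chemical exposure. Human H295R cells; final concentrations 0.001–100 uM in nine steps, technical triplicates, five experiments; DMSO baseline.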

SMILES | outcome [1] | outcome [2] | outcome [3] | outcome [4] | outcome [5] | outcome [6] | outcome [7] | AC50 [7] | AC50 [2] | AC50 [4] | outcome [8] | outcome [9] | AC50 [10]
FC(F)(F)C(F)(F)C(F)(F)C(F)(F)C(F)(F)C(F)(F)I | inactive | inactive | inactive | inactive | inactive | inactive | inactive |  |  |  |  |  | 
NCC(F)(F)C(F)(F)C(F)(F)C(F)(F)F | inactive | inactive | inactive | inactive | inactive | inactive | inactive |  |  |  |  |  | 
C[Si](C)(C)C(F)(F)C(F)(F)C(F)(F)F | inactive | inactive | inactive | inactive | inactive | inactive | inactive |  |  |  |  |  | 
O=S(=O)(O)CCC(F)(F)C(F)(F)C(F)(F)C(F)(F)C(F)(F)C(F)(F)F | inactive | inactive | inactive | inactive | inactive | inactive | inactive |  |  |  |  |  | 
O=C(Cl)C(F)(F)C(F)(F)C(F)(F)C(=O)Cl | inactive | inactive | inactive | inactive | inactive | inactive |  | 57.6 µM (active) |  |  |  |  | 
OC(O)(C(F)C(O)(O)C(F)(F)F)C(F)(F)F | inactive |  | inactive |  | inactive | inactive |  | 40.5 µM (active) | 42.2 µM (active) | 66.9 µM (active) |  |  | 
OCCC(F)(F)C(F)(F)C(F)(F)C(F)(F)F | inactive | inactive | inactive | inactive | inactive | inactive | inactive |  |  |  |  |  | 
FC(F)(F)COC(OCC(F)(F)F)OCC(F)(F)F | inactive | inactive | inactive | inactive | inactive | inactive | inactive |  |  |  |  |  | 
CC(C)C(=O)Nc1ccc([N+](=O)[O-])c(C(F)(F)F)c1 |  |  |  |  |  |  |  |  |  |  | inactive | inactive | 66.7 µM (active)
FC(F)=C(F)C(F)(F)C(F)(F)C(F)(F)C(F)(F)C(F)(F)C(F)(F)F | inactive | inactive | inactive | inactive | inactive | inactive | inactive |  |  |  |  |  | 
FC(F)C(F)(F)COCC1CO1 (stereo not drawn) | inactive | inactive | inactive | inactive | inactive | inactive | inactive |  |  |  |  |  | 

Reference: PubChem BioAssay (EPA / NIEHS)
